About 410 targets per protein were measured; listed, in parts, are those with the strongest signals and a random draw of the rest.
Columns and labels:
Experiment in all cases: glycan array binding signal (z-score within array); higher = stronger binding
Details in all cases: glycan notation: IUPAC condensed, linker removed
[1] = molecular target: Fuc(a1-2)Gal(b1-4)GlcNAc(b1-2)Man(a1-3)[Fuc(a1-2)Gal(b1-4)GlcNAc(b1-2)Man(a1-6)]Man(b1-4)GlcNAc(b1-4)[Fuc(a1-6)]GlcNAc
In short: (§1)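 Glycan array data came from 3228 arrays in the Consortium for Functional Glycomics database, and only arrays with an available protein sequence were kept. Glycan names were put into IUPAC-condensed notation, and columns mapping to the same glycan were averaged. The binding signal is a within-array Z-score, averaged across arrays of one protein sequence run at different concentrations or buffers and across linkers. A negative Z-score can be read as non-binding.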

[2] = molecular target: Fuc(a1-2)[GalNAc(a1-3)]Gal(b1-3)GlcNAc(b1-3)GalNAc
In short: as §1

[3] = molecular target: Fuc(a1-2)[GalNAc(a1-3)]Gal(b1-4)[Fuc(a1-3)]GlcNAc(b1-3)GalNAc
In short: as §1

[4] = molecular target: Fuc(a1-3)[Gal(b1-4)]GlcNAc(b1-2)Man(a1-3)[Fuc(a1-3)[Gal(b1-4)]GlcNAc(b1-2)Man(a1-6)]Man(b1-4)GlcNAc(b1-4)GlcNAc
In short: as §1

[5] = molecular target: Gal(a1-3)Gal(b1-3)GlcNAc
In short: as §1

[6] = molecular target: Gal(a1-3)Gal(b1-3)GlcNAc(b1-2)Man(a1-3)[Gal(a1-3)Gal(b1-3)GlcNAc(b1-2)Man(a1-6)]Man(b1-4)GlcNAc(b1-4)GlcNAc
In short: as §1

[7] = molecular target: Gal(a1-3)Gal(b1-4)[Fuc(a1-3)]GlcNAc(b1-2)Man(a1-3)[Gal(a1-3)Gal(b1-4)[Fuc(a1-3)]GlcNAc(b1-2)Man(a1-6)]Man(b1-4)GlcNAc(b1-4)GlcNAc
In short: as §1

[8] = molecular target: Gal(a1-3)GalNAc
In short: as §1

[9] = molecular target: Gal(a1-3)[Gal(a1-4)]Gal(b1-4)GlcNAc
In short: as §1

[10] = molecular target: Gal(a1-4)Gal(b1-4)Glc
In short: as §1

[11] = molecular target: Gal(a1-4)Gal(b1-4)GlcNAc(b1-3)Gal(b1-4)Glc
In short: as §1

[12] = molecular target: Gal(b1-3)GalNAc(b1-4)Gal(b1-4)Glc
In short: as §1

[13] = molecular target: Gal(b1-3)GlcNAc(b1-3)Gal(b1-3)GlcNAc
In short: as §1

[14] = molecular target: Gal(b1-3)GlcNAc(b1-3)Gal(b1-4)[Fuc(a1-3)]GlcNAc(b1-6)[Gal(b1-3)GlcNAc(b1-3)]Gal(b1-4)Glc
In short: as §1

[15] = molecular target: Gal(b1-3)GlcNAc6S
In short: as §1

[16] = molecular target: Gal(b1-3)[Fuc(a1-4)]GlcNAc(b1-6)GalNAc
In short: as §1

[17] = molecular target: Gal(b1-4)GlcNAc
In short: as §1

[18] = molecular target: Gal(b1-4)GlcNAc(b1-3)Gal(b1-4)GlcNAc(b1-3)Gal(b1-4)GlcNAc(b1-3)Gal(b1-4)GlcNAc(b1-2)[Gal(b1-4)GlcNAc(b1-3)Gal(b1-4)GlcNAc(b1-3)Gal(b1-4)GlcNAc(b1-3)Gal(b1-4)GlcNAc(b1-6)]Man(a1-6)[Gal(b1-4)GlcNAc(b1-3)Gal(b1-4)GlcNAc(b1-3)Gal(b1-4)GlcNAc(b1-3)Gal(b1-4)GlcNAc(b1-2)Man(a1-3)]Man(b1-4)GlcNAc(b1-4)[Fuc(a1-6)]GlcNAc
In short: as §1

[19] = molecular target: GalNAc(a1-3)Gal
In short: as §1

[20] = molecular target: GalNAc(b1-3)Gal(a1-4)Gal(b1-4)GlcNAc
In short: as §1

[21] = molecular target: GalNAc(b1-3)Gal(a1-6)Gal(b1-4)Glc
In short: as §1

[22] = molecular target: GalNAc(b1-4)GlcNAc
In short: as §1

[23] = molecular target: GalNAc(b1-6)GalNAc
In short: as §1

[24] = molecular target: Glc(a1-6)Glc(a1-6)Glc
In short: as §1

[25] = molecular target: GlcNAc(a1-4)Gal(b1-4)GlcNAc(b1-3)Gal(b1-4)[Fuc(a1-3)]GlcNAc(b1-3)Gal(b1-4)[Fuc(a1-3)]GlcNAc
In short: as §1

[26] = molecular target: GlcNAc(b1-3)Gal(b1-4)GlcNAc
In short: as §1

[27] = molecular target: GlcNAc(b1-3)Gal(b1-4)GlcNAc(b1-2)Man(a1-3)[GlcNAc(b1-3)Gal(b1-4)GlcNAc(b1-2)Man(a1-6)]Man(b1-4)GlcNAc(b1-4)GlcNAc
In short: as §1

[28] = molecular target: GlcNAc(b1-3)Gal(b1-4)GlcNAc(b1-2)[GlcNAc(b1-3)Gal(b1-4)GlcNAc(b1-6)]Man(a1-6)[GlcNAc(b1-3)Gal(b1-4)GlcNAc(b1-2)Man(a1-3)]Man(b1-4)GlcNAc(b1-4)GlcNAc
In short: as §1

[29] = molecular target: GlcNAc(b1-3)Gal(b1-4)GlcNAc(b1-3)Gal(b1-4)GlcNAc(b1-2)Man(a1-3)[GlcNAc(b1-3)Gal(b1-4)GlcNAc(b1-3)Gal(b1-4)GlcNAc(b1-2)Man(a1-6)]Man(b1-4)GlcNAc(b1-4)GlcNAc
In short: as §1

[30] = molecular target: Man(a1-2)Man(a1-6)[Man(a1-3)]Man(a1-6)[Man(a1-2)Man(a1-2)Man(a1-3)]Man(b1-4)GlcNAc(b1-4)GlcNAc
In short: as §1

[31] = molecular target: Neu5Ac(a2-3)Gal(b1-3)GalNAc
In short: as §1

[32] = molecular target: Neu5Ac(a2-3)Gal(b1-3)GalNAc(b1-4)[Neu5Ac(a2-8)Neu5Ac(a2-3)]Gal(b1-4)Glc
In short: as §1

[33] = molecular target: Neu5Ac(a2-3)Gal(b1-4)GlcNAc(b1-3)Gal(b1-4)GlcNAc(b1-3)Gal(b1-4)GlcNAc
In short: as §1

[34] = molecular target: Neu5Ac(a2-3)Gal(b1-4)GlcNAc(b1-6)[Gal(b1-3)]GalNAc
In short: as §1

[35] = molecular target: Neu5Ac(a2-3)Gal6S(b1-4)GlcNAc
In short: as §1

[36] = molecular target: Neu5Ac(a2-3)[GalNAc(b1-4)]Gal(b1-4)GlcNAc
In short: as §1

[37] = molecular target: Neu5Ac(a2-3)[GalNAc(b1-4)]Gal(b1-4)GlcNAc(b1-3)GalNAc
In short: as §1

[38] = molecular target: Neu5Ac(a2-6)Gal(b1-4)GlcNAc(b1-2)[Neu5Ac(a2-6)Gal(b1-4)GlcNAc(b1-6)]Man(a1-6)[Neu5Ac(a2-6)Gal(b1-4)GlcNAc(b1-2)Man(a1-3)][GlcNAc(b1-4)]Man(b1-4)GlcNAc(b1-4)GlcNAc
In short: as §1

[39] = molecular target: Neu5Ac(a2-6)Gal(b1-4)GlcNAc(b1-3)Gal(b1-4)GlcNAc(b1-3)Gal(b1-4)GlcNAc(b1-2)Man(a1-3)[Neu5Ac(a2-6)Gal(b1-4)GlcNAc(b1-3)Gal(b1-4)GlcNAc(b1-3)Gal(b1-4)GlcNAc(b1-2)Man(a1-6)]GalNAc
In short: as §1

[40] = molecular target: Neu5Ac(a2-6)GalNAc
In short: as §1

[41] = molecular target: Neu5Ac(a2-6)GalNAc(b1-4)GlcNAc
In short: as §1

[42] = molecular target: Neu5Ac(a2-8)Neu5Ac(a2-3)[Gal(b1-3)GalNAc(b1-4)]Gal(b1-4)Glc
In short: as §1

[43] = molecular target: Neu5Ac(b2-6)Gal(b1-4)GlcNAc
In short: as §1

[44] = molecular target: Neu5Gc(a2-6)GalNAc
In short: as §1

B1: pilr alpha (protein)
chain: MLYGVTQPKHLSASMGGSVEIPFSFYYPWELATAPDVRISWRRGHFHRQSFYSTRPPSIHKDYVNRLFLNWTEGQKSGFLRISNLQKQDQSVYFCRVELDTRSSGRQQWQSIEGTKLSIT
glycan array binding signal (z-score) [1]: 0.117
glycan array binding signal (z-score) [2]: -0.147
glycan array binding signal (z-score) [3]: 6.68
glycan array binding signal (z-score) [4]: -1.03
glycan array binding signal (z-score) [5]: 0.373
glycan array binding signal (z-score) [6]: -0.319
glycan array binding signal (z-score) [7]: -0.503
glycan array binding signal (z-score) [8]: 2.27
glycan array binding signal (z-score) [9]: 7.86
glycan array binding signal (z-score) [10]: 1.77
glycan array binding signal (z-score) [11]: -0.604
glycan array binding signal (z-score) [12]: 2.46
glycan array binding signal (z-score) [13]: -0.764
glycan array binding signal (z-score) [14]: 0.008
glycan array binding signal (z-score) [15]: -0.425
glycan array binding signal (z-score) [16]: -0.479
glycan array binding signal (z-score) [17]: -0.271
glycan array binding signal (z-score) [18]: 2.72
glycan array binding signal (z-score) [19]: 0.654
glycan array binding signal (z-score) [20]: 2.72
glycan array binding signal (z-score) [21]: -0.342
glycan array binding signal (z-score) [22]: 8.03
glycan array binding signal (z-score) [23]: 0.632
glycan array binding signal (z-score) [24]: -0.27
glycan array binding signal (z-score) [25]: 0.876
glycan array binding signal (z-score) [26]: -0.07
glycan array binding signal (z-score) [27]: 0.049
glycan array binding signal (z-score) [28]: 1.61
glycan array binding signal (z-score) [29]: 1.68
glycan array binding signal (z-score) [30]: -0.021
glycan array binding signal (z-score) [31]: -0.231
glycan array binding signal (z-score) [32]: -0.149
glycan array binding signal (z-score) [33]: -0.173
glycan array binding signal (z-score) [34]: -0.533
glycan array binding signal (z-score) [35]: -0.007
glycan array binding signal (z-score) [36]: -0.65
glycan array binding signal (z-score) [37]: 0.118
glycan array binding signal (z-score) [38]: 0.09
glycan array binding signal (z-score) [39]: 1.89
glycan array binding signal (z-score) [40]: -0.546
glycan array binding signal (z-score) [41]: -0.492
glycan array binding signal (z-score) [42]: -0.167
glycan array binding signal (z-score) [43]: -0.768
glycan array binding signal (z-score) [44]: -0.353
